Our source for the percent of negative control (+Dex) and z-score values is PubChem BioAssay.

The source made the active and inactive calls. How the calls were made is not given here.

This test in a line: modulators of glucocorticoid suppression of NF-kB, cell-based, luciferase, IL-1B stimulus, dexamethasone (AID 624486).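 On percent of negative control (+Dex): 100% = mean signal of vehicle control wells on the plate.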 Particulars: NF-kB luciferase reporter, IL-1B + dexamethasone, luminescence; percent of negative control (+Dex): actives lie on both sides, concentration not given here; z-score: measured here: IL-1B alone, no Dex.
Consider `COc1ccc(Nc2ncc(-c3ccccc3)o2)cc1OC`, for which the percent of negative control (+Dex) is 154% (inactive) and the z-score is 4.41.

For the molecule `Fc1ccc(-c2nc3n(c2-c2ccncc2)CCS3)cc1`, the percent of negative control (+Dex) is 112% (inactive) and the z-score came out at 2.42.

For `CCn1c(-c2nonc2N)nc2cnc(Oc3cccc(NC(=O)c4ccc(OCCN5CCOCC5)cc4)c3)cc21`, the z-score was -3.25 and the percent of negative control (+Dex) is 50.5% (inactive).

As to `Cc1ccc(O)cc1Nc1ccnc2ccc(S(C)(=O)=O)cc12`, the percent of negative control (+Dex) is 60.5% (inactive) and the z-score was -3.46.

Take `CN(C)c1cc2c(Nc3ccc4c(cnn4Cc4ccccc4)c3)ncnc2cn1`: the percent of negative control (+Dex) is 68% (inactive) and the z-score is -1.64.

`Cc1ccc2c(-c3ccnc(Nc4ccc5c(c4)OCCO5)n3)c(-c3ccc(C(F)(F)F)cc3)nn2n1`: the percent of negative control (+Dex) was 86% (inactive) and the z-score is -0.095.

On to `Cc1ccc(NC(=O)c2ccoc2)cc1-c1ccc(C(=O)NCC2CC2)cc1`, for which the percent of negative control (+Dex) is 99.5% (inactive) and the z-score was determined as 0.73.

For `O=C(Nc1n[nH]c2cc(-c3cc(F)ccc3F)ccc12)C1CC1`, the z-score was -0.38 and the percent of negative control (+Dex) is 81% (inactive).

For `NC(=O)c1ccc(-c2nc(-c3ccc4c(c3)OCO4)c(-c3ccccn3)[nH]2)cc1`, the z-score was determined as 0.215 and the percent of negative control (+Dex) is 92% (inactive).

As to `CN(C)c1cc2c(Nc3ccc4nc(Cc5ccccc5)[nH]c4c3)ncnc2cn1`, the percent of negative control (+Dex) was 77% (inactive) and the z-score is -0.53.

For the molecule `Cc1ccc(C(=O)NC2CCC2)cc1-c1ccc(C(=O)NCC2CC2)cc1`, the percent of negative control (+Dex) is 98.5% (inactive) and the z-score worked out at 1.36.

For `CCNC(=O)O[C@H]1CN[C@H](C#Cc2cc3ncnc(Nc4ccc(OCc5cccc(F)c5)c(Cl)c4)c3s2)C1`, the z-score was -0.355 and the percent of negative control (+Dex) is 82.5% (inactive).

For `Cn1cc(C2=C(c3cn(CCCN)c4ccccc34)C(=O)NC2=O)c2ccccc21`, the z-score was -0.65 and the percent of negative control (+Dex) is 104% (inactive).
